The text below walks through data of PubChem BioAssay AID1745848 (National Center for Advancing Translational Sciences (NCATS), 2022).

The structures appear in SMILES notation. Screen size: about 2,100 compounds; about 940 (45%) were called active. Another 48% or so got no clear call; they are omitted. So high a share suggests a set chosen from earlier hits. Some of the results follow. A number with no mark means an inactive call. The call rests on the fitted dose curve; in most records, active means well fitted inhibition curve with a large enough effect; inconclusive means small, poorly fitted or top-dose-only effect; inactive means no such curve, though single readings can be large or run the other way.
Potency means the concentration at half of the fitted maximal effect.

A short description of the test: Confirmatory qHTS for Inhibitors of ATXN expression. Further: nearly all actives have a fitted effect of over 65% in size.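 On activity change, negative = inhibition: 0% = DMSO vehicle wells and -100% = medium-only wells without cells.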 Particulars: ATXN2-luciferase reporter cells, luminescence, 24 h; series mostly up to 11.5 µM; activity change, negative = inhibition: at the top concentration. In outline:
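A titration, incubated 24 h with reporter cells expressing ATXN2-luciferase. Luminescence (SteadyGlo) gives ATXN2 expression, multiplexed GF-AFC fluorescence gives viability; normalised to DMSO and medium-only wells.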
(In general: In qHTS, concentration-response curves come from the screen itself.)
`CCOC(=O)c1cnc(-n2nc(C)cc2C)nc1NNc1cc(C)nc(-c2ccccc2)n1`: the Potency is 3.55 µM (active). Regarding `Cc1cc(NC(=O)CSc2nccn2-c2cccc(C)c2C)no1`, the “activity change, negative = inhibition” value was -27%. Turning to `CC1CCCCC1NC(=O)/C(C#N)=C/C=C/c1ccccc1[N+](=O)[O-]` (stereo unspecified), the Potency is 3.16 µM (active). For the compound `Cc1sc(NC(=O)c2cc(-c3ccc(Cl)cc3)nc3ccccc23)c(C(N)=O)c1C`, the Potency was 7.08 µM (active). As to `COc1ccccc1N1CCN(c2ccnc3cc(Cl)ccc23)CC1`, the Potency was 12.6 µM (active).

Regarding `COc1ccc(C2CC(c3ccccc3Cl)=NN2c2ccc(S(N)(=O)=O)cc2)cc1` (stereo unspecified), the “activity change, negative = inhibition” value was -25.8% [at 57.5 µM].

Consider `Cc1cnc(NC(=O)CCCc2nc3ccccc3s2)s1`, for which the Potency is 1.41 µM (active).

On to `Cc1cc(/C=N/n2cnnc2)c(C)n1-c1ccc(OCc2ccc(Cl)cc2Cl)cc1`, for which the Potency is 7.94 µM (active). As for `NC(c1csc(Nc2nccc(C(F)(F)F)n2)n1)C1CCCCC1` (stereo unspecified), the Potency was 3.55 µM (active).

`O=c1c(Cc2ccccc2)c(O)nc2n1CCS2`: the “activity change, negative = inhibition” value is -7.22% [at 57.5 µM]. Turning to `COc1cccc(NC(=O)CSc2nc3ncc(Br)cc3[nH]2)c1`, the Potency was 3.98 µM (active). Take `CCCC(=O)Nc1c(C(=O)OCC)[nH]c2ccccc12`: the “activity change, negative = inhibition” value is 17.3%. As to `N#CCc1nc2ccccc2c(=O)[nH]1`, the “activity change, negative = inhibition” value was -1.9% [at 57.5 µM]. With `CCOc1ccccc1NC(=O)CCCc1nc2ccccc2c(=O)[nH]1`, the Potency is 2.51 µM (active). Consider `CCOC(=O)C(NS(=O)(=O)c1ccc(C)cc1)(C(F)(F)F)P(=O)(OCC(C)C)OCC(C)C` (stereo unspecified), for which the “activity change, negative = inhibition” value is -2.16%. As to `CCCC(=O)NC(c1ccco1)c1cc(Cl)c2cccnc2c1O` (stereo unspecified), the Potency was 11.2 µM (active). Turning to `NC(=S)N1OC[C@@H]2COc3ccc4ccccc4c3[C@@H]21`, the Potency is 14.1 µM (active).

As to `CCN(CC)c1ccc(/C=N/NC(=O)CNC(=O)C2COc3ccccc3O2)c(O)c1` (stereo unspecified), the Potency was 0.251 µM (active). On to `CCOC(=O)C1CCN(c2cc3c(cc2NC(=O)c2ccccc2OCC)n(C)c(=O)n3C)CC1`, for which the Potency is 28.2 µM (active).

As to `CCCCC(=O)NC(c1ccccc1OC)c1ccc2cccnc2c1O` (stereo unspecified), the Potency was 2 µM (active). For the compound `CCN(CC)c1ccc(/C=C/c2cccc[n+]2C)c(OC)c1`, the Potency was 2.51 µM (active). For `CC1(C)COCN1S(=O)(=O)c1ccc(C(=O)Nc2nnc(-c3ccc(Cl)s3)o2)cc1`, the Potency is 1.12 µM (active). Still for that read-out and setting: to `CCCC[C@@H](CNC)NC[C@H](NCCCCC1CCCCC1)C(C)C` belongs 28.2 µM (active); to `O=c1cc(-c2cccnc2)oc2c1ccc1ccccc12`, 3.55 µM (active). The same measure, in the same setting: in the case of `Cc1ccc2[nH]c(=O)c(CN(CCCN(C)C)C(=O)Nc3cccc(Cl)c3)cc2c1` it was 22.4 µM (active). Consider `CCC(=O)NC(c1ccc(OC)c(OC)c1)c1cc(Cl)c2cccnc2c1O` (stereo unspecified), for which the Potency is 2.82 µM (active). `COc1ccccc1-n1c(-c2ccccc2)c[n+]2c1CCc1ccccc1-2`: the Potency is 7.94 µM (active). On the same count and under the same terms, in the case of `CCCCNC(=NCc1cccc(C(F)(F)F)c1)Nc1ccccc1` it was 3.16 µM (active); in that of `Cc1ccn2c(Nc3ccccc3C)c(-c3ccccn3)nc2c1`, 3.55 µM (active). As for `COc1ccccc1N1C(=O)N(C(C)=O)C2C1Nc1ccccc1N2C` (stereo unspecified), the “activity change, negative = inhibition” value is -19.6% [at 57.5 µM]. For `COc1cccc(/C=N/NC(=O)c2cc3c(OC)cccc3[nH]2)c1O`, the Potency is 2.24 µM (active).

Take `NC(Cc1ccccc1)c1csc(Nc2ccc(C(F)(F)F)cn2)n1` (stereo unspecified): the Potency was 31.6 µM (active). As to `COc1ccc2c(c1)[nH]c1c(=O)n(/N=C/C3C(C)C=C(C)CC3C)c(=O)[nH]c12` (stereo unspecified), the Potency is 14.1 µM (active). With `CN(C)c1cc[n+](CC(=O)c2ccc(-c3ccccc3)cc2)cc1`, the Potency is 2.24 µM (active). As for `COc1cccc(/C=N/Nc2ncc(C(F)(F)F)cc2Cl)c1O`, the Potency is 1.58 µM (active). With `COc1cc(NS(=O)(=O)c2ccc(N/C=C(\C#N)c3nc4cc(Cl)ccc4o3)cc2)nc(OC)n1`, the Potency was 3.98 µM (active). In the case of `Cc1c(N=C2N=C(NC(=O)Nc3ccc(Cl)cc3)c3ccccc32)c(=O)n(-c2ccccc2)n1C`, the “activity change, negative = inhibition” value is -26.2% [at 57.5 µM].

For `Cc1c(N/N=C(\C#N)C(=O)c2ccccc2)c(=O)n(-c2ccccc2)n1C`, the Potency is 2.51 µM (active). Take `CC(=O)c1sc(C(C)(C)C)cc1NC(=O)/C=C/C(=O)O`: the Potency was 17.8 µM (active). With `CCCc1cc(=O)[nH]c(-n2[nH]c3c(c2=O)CCCC3)n1`, the Potency was 15.8 µM (active). For `Cc1ccc(C(=O)N2CCN(c3ccc(NC(=S)NC(=O)c4cccs4)cc3)CC2)cc1`, the “activity change, negative = inhibition” value is -19.9%. Turning to `CC(C)(C)c1ccc(C(=O)N2CCCCCC2=O)cc1`, the Potency was 1.78 µM (active). `CC(=O)c1sc(NC(=O)c2cc(-c3ccccc3)nn2-c2ccccc2)nc1C`: the “activity change, negative = inhibition” value is 2.27%. In the case of `CC(C)CC(N)c1csc(Nc2ccc(C(=O)N(C)Cc3ccccc3)cn2)n1` (stereo unspecified), the Potency is 12.6 µM (active). On to `COc1cccc(/C=N/NC(=O)CNC(=O)C2COc3ccccc3O2)c1O` (stereo unspecified), for which the Potency is 8.91 µM (active). As for `O=C(CN1C(=O)c2ccccc2S1(=O)=O)c1ccc(Cl)cc1Cl`, the Potency is 0.891 µM (active). Same read-out and setting: in the case of `COc1cccc(-c2nc(N3CCN(C)CC3)c3ccccc3n2)c1O` it was 3.16 µM (active); in that of `COc1ccc(CC(=O)Nc2nc(-c3ccc(OC)c(OC)c3)cs2)cc1OC`, 3.16 µM (active); in that of `Cn1c2c(c(=O)[nH]c1=O)C(c1cccc(O)c1)C1=C(N2)c2ccccc2C1=O` (stereo unspecified), 3.98 µM (active). With `COC(=O)C1=C(C)N(Cc2ccccc2)C(=NCCc2ccccn2)N[C@H]1c1cccc(C(F)(F)F)c1`, the Potency was 3.16 µM (active). `OC[C@@H]1[C@@H](c2ccc(F)cc2)C(c2ccccc2)=NN1c1ccccc1`: the “activity change, negative = inhibition” value is -20.2% [at 57.5 µM]. As for `CCN1CCN(c2ccc(S(=O)(=O)N3CCCCC3)cc2NC(=O)/C=C/c2ccc([N+](=O)[O-])cc2)CC1`, the Potency was 2 µM (active). Consider `Cc1cc(=O)oc2c1c(C)nn2-c1cccc(Cl)c1`, for which the “activity change, negative = inhibition” value was -0.276%. For `CCn1cc(C(=O)NCc2ccccc2)c(=O)c2cc(F)c(N3CCN(C(=O)c4ccco4)CC3)cc21`, the Potency is 28.2 µM (active). As to `CN(C)c1ccc(C(=O)N/N=C/c2cc(Br)cc(Br)c2O)cc1`, the Potency is 1.41 µM (active).

Regarding `CCn1c2ccccc2c2cc(NC(=O)COC(=O)C3CCC(=O)N3)ccc21` (stereo unspecified), the Potency is 11.2 µM (active). Turning to `NS(=O)(=O)c1ccc(CCNc2nn3c(-c4cccc(OC(F)(F)F)c4)cnc3s2)cc1`, the Potency was 3.55 µM (active). Consider `CC1CCN(Cc2c(C(=O)N/N=C/c3cc(Cl)ccc3O)nnn2-c2nonc2N)CC1`, for which the Potency is 3.55 µM (active). In the case of `Cc1ccc(/C=C2\SC(=S)N(CCCC(=O)NC3CCCC3)C2=O)cc1`, the Potency was 1.41 µM (active). As for `Nc1ccn([C@@H]2O[C@H](CO)[C@@H](O)C2O)c(=O)n1` (stereo partly specified), the Potency is 3.55 µM (active). `O=C(CSc1n[nH]c(-c2ccccn2)n1)Nc1ccccc1`: the Potency was 15.8 µM (active).

Consider `O=C(N/N=C(\Cc1ncc[nH]1)c1ccccc1)c1ccncc1`, for which the Potency is 10 µM (active). With `CCCCn1c2ccc(F)cc2c2nnc(NN)nc21`, the Potency is 28.2 µM (active). Turning to `O=C(CSc1n[nH]c(-c2ccccn2)n1)Nc1ccc(F)cc1`, the Potency is 8.91 µM (active). Turning to `Oc1ccccc1C(Nc1nccs1)c1ccc2cccnc2c1O` (stereo unspecified), the Potency was 2.82 µM (active). On the same count and under the same terms, in the case of `Cc1cc(NC(c2cccnc2)c2ccc3cccnc3c2O)no1` (stereo unspecified) it was 2.82 µM (active); in that of `CC(C)c1ccc2c(c1)C(N1CCNCC1)Cc1ccc(F)cc1S2` (stereo unspecified), 28.2 µM (active). Regarding `Cc1cccc(OCCCC(=O)Nc2nc3ccccc3[nH]2)c1`, the Potency is 0.891 µM (active). For `CC1(C(=O)N/N=C/c2ccc([N+](=O)[O-])o2)CC1(Br)Br` (stereo unspecified), the Potency was 22.4 µM (active). `NC(=O)c1c(NC(=O)c2ccc(S(=O)(=O)N3CCOCC3)cc2)sc2c1CCCCC2`: the “activity change, negative = inhibition” value is -23.6%. Regarding `CCN1CC2=C(OC(N)=C(C#N)C2c2cccs2)/C(=C\c2cccs2)C1` (stereo unspecified), the “activity change, negative = inhibition” value was -3.24%. Consider `CCOc1ccc2[nH]c3c(NCCc4ccc(OC)c(OC)c4)ncnc3c2c1`, for which the Potency was 15.8 µM (active). As for `CCn1c2ccccc2c2cc(NC(=O)COC(=O)c3ccccc3F)ccc21`, the Potency was 2 µM (active). For the compound `CS(=O)(=O)Nc1ccccc1C(=O)Nc1cc(Cl)cc(Cl)c1`, the Potency is 2.51 µM (active). With `CCCC1CCC(c2ccc(C(=O)NN)cc2)CC1` (stereo unspecified), the Potency was 2.82 µM (active). Take `Cc1c(C(=O)N2c3ccccc3Sc3ccccc32)cccc1[N+](=O)[O-]`: the “activity change, negative = inhibition” value was -28.2% [at 57.5 µM].

Consider `CNc1ccccc1C(=O)OC(C)C(=O)Nc1ccc(Cl)cn1` (stereo unspecified), for which the Potency is 2 µM (active). For the compound `O=S(=O)(Nc1cccc2cccnc12)c1ccccc1`, the Potency was 1.58 µM (active).

Turning to `OC(CNCCc1ccccc1)COc1ccc(OCC(O)CNCCc2ccccc2)cc1` (stereo unspecified), the Potency is 12.6 µM (active). For `C=CCNc1oc(-c2ccc(Cl)cc2)nc1C#N`, the “activity change, negative = inhibition” value is -9.33% [at 57.5 µM]. For the compound `COc1ccc(C(NC(C)=O)c2cc(Cl)c3cccnc3c2O)cc1` (stereo unspecified), the Potency was 1.78 µM (active). Consider `CC[C@H]1CN2CCc3cc(OC)c(OC)cc3C2C[C@@H]1C[C@H]1NCCc2cc(OC)c(OC)cc21` (stereo partly specified), for which the Potency was 0.316 µM (active). `COc1ccc(O)c(/C=N/NC(=O)CCC(=O)Nc2cccc(C)c2)c1`: the Potency was 14.1 µM (active). Same read-out and setting: to `O=C(NC1=CC(=O)c2ccccc2C1=O)c1ccccc1` belongs 14.1 µM (active). `CCN1CCN(C2=C(NS(=O)(=O)c3ccc(C)cc3)C(=O)c3ccccc3C2=O)CC1`: the Potency is 3.16 µM (active). For `COc1cccc(NC(=S)/C(=C(\[O-])c2cc(C)n(-c3ccccc3F)c2C)[n+]2ccc(N(C)C)cc2)c1`, the Potency was 15.8 µM (active). For `Cc1nc2ccc(NC(=O)c3cccc(S(=O)(=O)N(C)c4ccccc4)c3)cc2s1`, the Potency is 3.98 µM (active). For the compound `COc1ccc2nc(C)cc(NCc3cccc(C(F)(F)F)c3)c2c1`, the Potency was 14.1 µM (active). Consider `O=c1c2c(-c3ccccc3)csc2nc2c3ccccc3c(NCCN3CCOCC3)nn12`, for which the Potency is 3.16 µM (active).

Turning to `O=C(N/N=C/c1cc(Br)ccc1O)C(c1ccncc1)N1CCOCC1` (stereo unspecified), the Potency is 14.1 µM (active). For the compound `CCOC(=O)COc1ccc(Br)cc1/C=C/c1[nH]c(=O)[nH]c(=O)c1[N+](=O)[O-]`, the “activity change, negative = inhibition” value was -23.6%. Regarding `Cn1c(=O)c2cc(NC(=O)Nc3cccnc3)ccc2n1Cc1ccc(Cl)cc1`, the “activity change, negative = inhibition” value is -17.8% [at 57.5 µM]. Consider `S=C(Nc1ccccc1)Nc1ccc(OCc2ccc(Cl)cc2Cl)cc1`, for which the Potency is 2.51 µM (active). For `CCN(CC)C(=O)C1=C(C)N(CCC2=CCCCC2)C(=O)C(CC(=O)NC(c2ccccc2)c2ccccc2)C1` (stereo unspecified), the “activity change, negative = inhibition” value was -19.3%.

On to `COc1ccccc1N1CCN(C(=O)c2cc3c(C)nc4ccccc4c3o2)CC1`, for which the Potency is 3.55 µM (active). In the case of `C/C(=N\NC(=O)c1ccc(Cl)c(Cl)c1)c1ccccn1`, the Potency was 0.178 µM (active).
